Bioassay records: PubChem, National Center for Advancing Translational Sciences (NCATS)
HCV inhibitor: HCV inhibition | Huh7.5.1 HCVcc-Cre infection, luciferase reporter, 44 h | Potency, µM (top dose mostly 41.8 µM), inactives show at the highest dose activity change, negative = inhibition, most hits filed as inhibitors | hit rate 3.4% among 340,000 | AID 651820; also: potency is read from the fitted curve at half-maximal effect; % is scaled to controls: 0 for no effect and ±100 for the full control effect
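Infectious HCVcc-Cre (~0.5 moi) was added to cells just after compound, with cells seeded 4 h earlier at 1,000 per well. Luciferase activity after 44 h culture reported infection; substrate was incubated 15 min at room temperature before reading.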
Pf growth 48h: P. falciparum growth inhibition at 48 hours (one generation); P. falciparum luciferase growth in erythrocytes, 48 h; Potency, µM (doses to about 28.7 µM), without a hit: top-dose activity change, negative = inhibition, most hits filed as inhibitors; hit rate 5.9% among 310,000; also: potency is read from the fitted curve at half-maximal effect; % is scaled to controls: 0 for no effect and ±100 for the full control effect
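Firefly luciferase activity from engineered P. falciparum reports growth; inhibitors lower the luminescent signal. Cultures contained 2% hematocrit erythrocytes at 0.1% final parasitemia.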
SARS PLpro yeast: inhibitors of SARS-CoV papain-like protease in yeast | S. cerevisiae expressing SARS-CoV PLpro, growth rescue | Potency, µM (series often up to 32.9 µM), inactives show at the top dose activity, positive = growth rescue, usual class: activators | hit rate 0.19% among 330,000 | AID 485353; calls by dose curve; also: potency is read from the fitted curve at half-maximal effect; 0% is about no effect; nearly all actives have a fitted effect of over 55% in size
HCMV antiviral: inhibitors of human cytomegalovirus; hit rate 4.5% among 410,000; activity change, negative = inhibition, % at 57.5 µM; HFF cells, HCMV-luciferase reporter, 72 h; hits give low values; in the data active = activity change below about -60%; inconclusive = no clear call, values can overlap the other calls; inactive = above about -39%; also: % is scaled to controls: 0 for no effect and ±100 for the full control effect
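Steps: HFFs plated, 16 h 37C; compounds added; HCMV-luciferase added to MOI 1 PFU/cell; 72 h 37C; OneGlo reagent, 5 min room temperature; luminescence read, normalized to controls.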
Pf growth 96h: P. falciparum growth inhibition at 96 hour, primary screen for plastid delayed-death inhibitors; P. falciparum luciferase reporter growth, 96 h; Potency, µM (doses to about 28.7 µM), for the others: top-dose activity change, negative = inhibition, actives largely listed as inhibitors; hit rate 6.9% among 320,000; also: potency is read from the fitted curve at half-maximal effect; % is scaled to controls: 0 for no effect and ±100 for the full control effect
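Luminescence readout: decreased luciferase signal marks inhibited growth of reporter-expressing P. falciparum in infected red cells (2% hematocrit, 0.05% parasitemia final), exposed to compound two generations (96 h, 37 C, 5% CO2).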
Sm TGR inh: inhibitors of Schistosoma mansoni thioredoxin glutathione reductase. hit rate 3% among 360,000. Potency, µM (titrated, usually from 114 µM), inactives show at the highest dose activity change, negative = inhibition, actives largely listed as inhibitors. purified TGR, DTNB reduction, TNB absorbance 405 nm. Q962Y6; also: potency is read from the fitted curve at half-maximal effect; % is scaled to controls: 0 for no effect and ±100 for the full control effect; nearly all actives have a fitted effect of over 60% in size
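Kinetic colorimetric format: TGR-catalysed, NADPH-driven DTNB reduction monitored via TNB absorbance. Enzyme dispensed at 20 nM; compound exposure 15 min at room temperature before reaction start.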
The depositor's hits bear a star; u = inconclusive; x = not tested or not shown; ! = not confirmed by another sample; [ ] = remark or other dose. Compounds with a hit are over-represented: about 15% of the library has one in this group of screens. Unless noted, calls follow the shape of the dose curve; as a rule, active = well fitted curve in the direction sought with a large enough effect; inconclusive = small, poorly fitted or top-dose-only effect, or another doubt; inactive = no such curve, though single readings can be large; an effect the other way counts as inactive or inconclusive.

SMILES	HCV inhibitor	Pf growth 48h	SARS PLpro yeast	HCMV antiviral	Pf growth 96h	Sm TGR inh
CC1CC(C)CN(c2ncc3c(n2)CC(c2ccccc2Cl)CC3=O)C1 (stereo unspecified)	-2%	10µM*	-2%	-5	15µM*	2%
CCOCCCNC(=O)c1cn(C)c2ccc(S(=O)(=O)N3CCCCC3)cc2c1=O	24%	-5%	-2%	-25	u	6%
CC1CC(C)CN(S(=O)(=O)c2ccc3c(c2)CC(C)N3C(=O)C2CCC2)C1 (stereo unspecified)	u	10µM*	1%	u	u	2%
CCOc1ccccc1NC(=O)CN(c1ccc(C)cc1)S(=O)(=O)c1c(C)noc1C	u	4.1µM*	-1%	-9	91%	9%
COc1ccc(OC)c(NC(=O)CCOc2cccc(C)c2)c1	11µM*	-8%	-7%	-19	1%	13%
COc1cc(CNCc2cccs2)ccc1OCc1ccccc1	u	36%	1%	-31	u	-15%
CN(Cc1ccccc1)C(=O)c1ccccc1NC(=O)c1ccco1	5%	2%	16%	-13	-8%	-12%
COc1ccc(C2CC(=O)c3cnc(N4CCN(Cc5ccccc5)CC4)nc3C2)cc1 (stereo unspecified)	u	12µM*	-4%	-14	12%	-20%
CC(C)(C)OC(=O)N[C@H]1C=C[C@@H](OC(=O)CC(=O)OCC(F)(F)F)C1	4%	x	-1%	21	x	x
COc1ccccc1-c1noc2nc(N(C)Cc3ccc(F)cc3)ccc12	x	x	x	-9	x	x
Cc1nnc(N2CCC(C(=O)NCc3cccc(Cl)c3)CC2)c2nn(-c3ccccc3)c(C)c12	x	x	x	-103*	x	0%
Cc1cc(CNC(=O)CC2C(=O)NCCN2Cc2ccccc2)nn1C (stereo unspecified)	3%	-9%	-2%	9	u	u
Cc1cccc(-c2nc3c(c(=O)c4ccccc4n3C)c(=O)n2-c2ccccc2)c1	12%	1.7µM*	1%	3	1.7µM*	-10%
COc1ccc(C(=O)N/N=C/c2ccc(OC)c(COc3c(F)c(F)cc(F)c3F)c2)cc1	2.2µM*	4%	-1%	-13	0%	1%
CCN(CC)CCNC(=O)CCc1c(C)nc2c(c(C)nn2-c2ccc(C)c(C)c2)c1C	7.1µM*	13µM*	-1%	-98*	23%	-1%
CCOC(=O)N1CCN(C(=O)CSc2cc(C)nc3c(-c4ccccc4OC)c(C)nn23)CC1	u	4.7µM*	4%	x	11%	-23%
CCOC(=O)N1CCN(c2ncc3c(n2)CC(c2ccc(OC)c(OC)c2)CC3=O)CC1 (stereo unspecified)	x	x	x	-9	x	4.5µM*
O=[N+]([O-])c1ccc(C[n+]2cccc3ccccc32)cc1	8%	10µM*	-5%	-10	u	1%
CC1CCc2c(nc3nc[nH]n3c2=O)C1 (stereo unspecified)	6%	x	7%	6	1.2µM*	3%
COc1ccc(C[C@@](C)(N)C(=O)O)cc1OC	x	-13%[12.8 µM]	x	x	-19%[12.8 µM]	x
Cc1ccc(C(C(=O)NC2CCCC2)N(C(=O)Cc2cccs2)c2cccc(C)c2C)o1 (stereo unspecified)	-4%	u	-2%	-19	12µM*	-2%
CC(=O)N1CC(C)Oc2ccc(S(=O)(=O)NC(CC(=O)O)c3cc(C)ccc3C)cc21 (stereo unspecified)	20%	0%	-3%	u	12µM*	12%
CC1NC2(C(=O)N(Cc3ccccc3)c3ccccc32)C2C(=O)N(c3ccccc3)C(=O)C12 (stereo unspecified)	12%	u	10%	-98*	12µM*	-11%
CCN1CCN(C(=O)C2CCCN(S(=O)(=O)c3cc(Cl)ccc3Cl)C2)CC1 (stereo unspecified)	x	u	29%	u	-26%	2%
CCOC(=O)[C@H](CCc1ccccc1)N[C@@H](C)C(=O)N1CCC[C@@H]1C(=O)O	13%	0%	x	30	0%	6%
SMILES	HCV inhibitor	Pf growth 48h	SARS PLpro yeast	HCMV antiviral	Pf growth 96h	Sm TGR inh
CCn1cc(C(=O)N2CCc3ccccc32)c(=O)c2cc(S(=O)(=O)N3CCCC3)ccc21	4%	u	16%	28	12µM*	-4%
CCn1cc(C(=O)O)c(=O)c2cc(S(=O)(=O)N3CCCCCC3)ccc21	17%	19%	-2%	-17	u	-1%
Cc1ccc2[nH]c(=O)c(CN(Cc3ccc4c(c3)OCO4)Cc3nnnn3C3CCCC3)cc2c1	u	10µM*	x	-36	-1%	-19%
O=C(N/N=C/c1ccc([N+](=O)[O-])cc1)c1[nH]ncc1Br	3%	384%	1%	22	-5%	2%
COc1ccc(CC(N)C(=O)NC2C(CO)OC(n3cnc4c(N(C)C)ncnc43)C2O)cc1 (stereo unspecified)	x	0.38µM*	x	x	0.34µM*	x
CC1(C)N([O-])C(c2ccccc2)=C[N+](=O)C1(C)C	6%	-5%	0%	4	23%	3%
O=C(Nc1nc2n(n1)C(c1ccc(F)cc1)C=C(c1ccc(Cl)cc1)N2)c1ccco1 (stereo unspecified)	x	x	x	u	x	0%
COc1ccc(NC(=O)N2c3ccc(OC)cc3[C@@H](NCc3cnc[nH]3)[C@H](C)[C@H]2c2ccccc2)cc1	x	x	x	32	x	x
C#CC(=O)N(c1ccc(OC)cc1OC)C(C(=O)NC1CCCC1)c1cccs1 (stereo unspecified)	1.3µM*	3%	1%	-99*	-35%	1.6µM*
CC(=O)Nc1cccc(NC(=S)Nc2cccc(Cl)c2C)c1	14%	6%	-1%	41	13%[5.75 µM]	u
COc1ccc(Cc2noc(CN3CCCC(OCc4ccccn4)C3)n2)cc1OC (stereo unspecified)	-18%	u	0%	6	13µM*	-4%
O=[N+]([O-])c1ccc(COc2ccc(-c3[nH]ncc3-c3ccccc3)c(O)c2)cc1	-27%	13µM*	14%	-38	6.6µM*	-14%
COc1ccc(NC(=O)c2cc3ccccc3cc2OC)cc1	8.9µM*	u	u	174	76%	11%
CSc1nc(NS(=O)(=O)c2ccc(F)cc2F)nn1C	10%	10%	2%	-8	12%	-21%
CCOCCCNC(=O)c1ccc2c(=O)n(Cc3ccc(OC)cc3)c(=O)[nH]c2c1	-8%	5.9µM*	1%	u	56%	5%
COc1ccc([N+](=O)[O-])cc1NCc1ccccc1C	-68%	u	1%	-33	-3%	14%
CC(=O)c1ccc(Cc2ccc(C(C)=O)cc2)cc1	0%	-12%	-2%	-88*	u	1%
Cc1ccc(OCc2ccc(C(=O)Nc3c(C)nn(Cc4c(F)c(F)c(F)c(F)c4F)c3C)o2)c([N+](=O)[O-])c1	16µM*	u	-3%	-39	u	-6%
C=CCc1ccc(OCc2ccc(C(=O)Nc3ccc(NC(C)=O)cc3)o2)c(OC)c1	u	-11%[0.00184 µM]	-4%	29	u	45µM*!
Fc1ccc(-c2n[nH]c(=S)c3ccccc23)cc1	13%	u	2%	25	-56%	2%
CC1CCN(S(=O)(=O)c2ccc([N+](=O)[O-])cc2)CC1	1%	13%	2%	-6	u	-28%
C[C@H](CO)N1C[C@H](C)[C@@H](CN(C)Cc2ccc3c(c2)OCO3)Oc2ccc(NS(C)(=O)=O)cc2C1=O	-3%	x	-2%	3	x	x
Cc1cccc(C)c1NC(=O)C(C1CC1)n1c(-c2ccc(C(F)(F)F)cc2)nc2ccccc21 (stereo unspecified)	x	x	x	-30	x	x
